# Assay results reported in PubChem BioAssay AID2797 (The Scripps Research Institute Molecular Screening Center, 2010).
# Several values for one entry are separate records, joined by “and”; a condition that tells them apart may be missing. Equal values may be shown once. Among all 320,000 compounds or so, about 820 (0.26%) were called active. The entries come from a sample that favours actives as a whole. Values without a mark were called inactive.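 Rule for the calls: active = activation above the mean activation of all tested compounds plus 3 SD, per screening run (cut at about 20% in these data); inactive = the rest.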
# Target: Vasopressin V1a receptor (Homo sapiens) (UniProt P37288)
# Assay: V1R activation via calcium rise – fluorescence, CHO-V1R cells, counter-screen for OXTR agonist project, primary screen (AID 2797);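 note: signal is peak over basal fluorescence ratio across a 100 second FLIPR read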
# Settings: Fluo-8 calcium fluorescence, agonist mode, at 3 µM, stronger effect = higher value, 0% DMSO, 100% 3 nM vasopressin
# Sequence of Vasopressin V1a receptor (Homo sapiens) (P37288 whole entry, looked up): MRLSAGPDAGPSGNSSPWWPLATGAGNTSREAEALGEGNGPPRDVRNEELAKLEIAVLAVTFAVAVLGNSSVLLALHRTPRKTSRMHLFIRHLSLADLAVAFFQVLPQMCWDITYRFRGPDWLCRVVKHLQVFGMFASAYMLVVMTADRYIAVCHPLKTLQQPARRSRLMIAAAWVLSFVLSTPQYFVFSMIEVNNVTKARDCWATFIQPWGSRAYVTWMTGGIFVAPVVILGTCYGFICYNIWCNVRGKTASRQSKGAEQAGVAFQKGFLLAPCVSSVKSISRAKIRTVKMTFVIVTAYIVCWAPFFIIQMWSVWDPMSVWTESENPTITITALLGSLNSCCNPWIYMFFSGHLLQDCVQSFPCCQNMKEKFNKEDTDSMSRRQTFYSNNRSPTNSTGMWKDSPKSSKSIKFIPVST
row,SMILES,activation
1,C=CCN(C(=O)Nc1ccc2oc(C)nc2c1)c1ccccc1,0.19%
2,c1ccc2c(c1)OCC(CNc1ncnc3nc[nH]c13)O2 (stereo unspecified),102% (active)
3,CC1(C)S[C@@H]2[C@H](N=CN3CCCCCC3)C(=O)N2[C@H]1C(=O)O,21.6% (active)
4,CCN(CC)c1ccc(C(=O)Nn2c(C)nc3ccccc3c2=O)cc1,6.78%
5,Cc1cccc(CN2CCC(CNC(=O)Nc3ccc(F)c(Cl)c3)CC2)c1,26.4% (active)
6,Cc1ccc(C(=O)NCCNC(=O)c2cnccn2)cc1,0.28%
7,CN(C)c1ccc(C=C2C(=O)OC3(CCCC3)OC2=O)cc1,2.02%
8,Cc1ccc(S(=O)(=O)NCCC(=O)NNC(=O)C2COc3ccccc3O2)cc1 (stereo unspecified),-0.1%
9,CCc1ccc(NC(=O)Cn2nnc(C(=O)NCc3ccc(OC)cc3)c2N)cc1,0.71%
10,Cc1ccc(S(=O)(=O)NC2CCCCCC2)cc1C(N)=O,3.64%
11,CC(c1ccco1)N(C(=O)Nc1ccccc1)C1CCCCC1 (stereo unspecified),-0.6%
12,Cc1cccn2c(=O)c(/C=C(\C#N)C(N)=O)c(N3CCCCCC3)nc12,-0.28%
13,O=C(NCc1cccnc1)c1cc(S(=O)(=O)N2CCOCC2)c(Cl)cc1Cl,1.17%
14,Cc1cc(OCc2ccc(C(=O)Nc3ccc(C(=O)O)cc3)o2)ccc1Cl,2.11%
15,Cc1ccc(O)c(-c2cc(C(=O)NCc3ccccc3)[nH]n2)c1,0.3%
16,COc1ccc(C(=O)NC(=S)NNC(=O)c2c(-c3ccccc3)noc2C)cc1,70.5% (active)
17,c1ccc(-c2cc3c(NCC4COc5ccccc5O4)ncnc3s2)cc1 (stereo unspecified),1.35%
18,COc1ccc(Cc2nnc(SCC(=O)N(c3ccccc3)C(C)C)n(N)c2=O)cc1,-1.17%
19,Cc1onc(-c2ccccc2)c1C(=O)N=C(N)c1ccc(Cl)cc1,0.22%
20,COc1cc(NS(=O)(=O)c2ccc(NC(=S)NC(=O)c3ccccc3)cc2)nc(OC)n1,-0.14%
21,O=C(N/N=C/c1cc([N+](=O)[O-])ccc1O)/C(=C\c1cccs1)NC(=O)c1ccccc1,0.52%

row,SMILES,activation
1,COc1ccc(NC(=O)CN(Cc2ccccc2)S(C)(=O)=O)cc1OC,0.58%
2,Fc1ccc(COc2ccc(-c3nnco3)cc2)cc1,0.56%
3,CCN1/C(=C\c2ccc3ccccc3[n+]2CC)Sc2cc(C)ccc21,20.7% (active)
4,Cc1nc2scc(-c3cccs3)c2c(=O)n1N,-0.59%
5,CCOC(=O)C1=C(NC(=S)NC(=O)c2ccccc2)c2ccccc2CC1(C)C,29.8% (active)
6,CCNC(=S)NNC(=O)Cc1ccccc1,-0.19%
7,CCCC(C)C(=O)Nc1ccc(NC(C)=O)cc1 (stereo unspecified),1.31%
8,COCC(=O)N1CCc2ccc(NC(=O)c3ccccc3Cl)cc2C1,1.09%
9,O=C(/C=C(O)/C=C/c1ccc(O)cc1)/C=C/c1ccc(O)cc1,76.2% (active)
10,CN(C(=O)CN(CCO)CC(=O)N(C)C(C)(C)Cc1ccccc1)C(C)(C)Cc1ccccc1,53.5% (active)
11,Fc1cccc(Cl)c1COc1ccc(-c2nnco2)cc1,25.1% (active)
12,O=C(CCCN1CCc2[nH]c3ccc(F)cc3c2C1)c1ccc(F)cc1,23% (active)
13,CC(C)(C)c1ccc(/C=C/C(=O)Nc2ncccn2)cc1,-0.18%
14,Cc1nc(C(=O)NCc2ccccc2)sc1C1(C)CC(c2cccnc2)=NO1 (stereo unspecified),33.9% (active)
15,CCOC(=O)c1c(NC(=O)CSc2nnc(CNc3ccc(C)cc3C)o2)sc(C)c1C,0.01%
16,Cn1c2ccccc2c(=O)c2c(O)cccc21,0.32%
17,CCOC(=O)N1CCC(O)(c2cc(C)c(C)cc2C)CC1,0.01%
18,CCOC(=O)N1CCN(CCC(=O)Nc2ccccc2)CC1,0.3%
19,CCOc1ccc(NC(=O)CSc2nncn2C)cc1,0.81%
20,Brc1ccc(C2=CC(c3ccco3)n3ncnc3N2)cc1 (stereo unspecified),9.25%
21,Cc1ccc(CNC(=O)c2cccc3c2C(=O)c2ccc(N4CCC(C)CC4)cc2S3(=O)=O)cc1,49.5% (active)

row,SMILES,activation
1,COc1ccccc1NC(=O)/C=C/C(N)=O,0.73%
2,COCCN(C(=O)CC1CCCCC1)c1c(N)n(CC(C)C)c(=O)[nH]c1=O,-0.63%
3,CCOC(=O)c1c(S(=O)(=O)Nc2ccc(CN3CCC(C)CC3)cc2)c(C)n(C)c1C,0.65%
4,Cc1nn(C)cc1C(=O)c1ccccc1,0.77%
5,CC1(C)SC2C(NC(=O)COc3ccccc3)C(=O)N2C1C(=O)O (stereo unspecified),0.91% and -0.17%
6,COc1ccc(N2C(=O)c3cccc4cccc(c34)C2=O)nn1,-0.33%
7,COc1ccc(C2C(C#N)=C(N)N(c3ncn[nH]3)C3=C2C(=O)CCC3)cc1 (stereo unspecified),1.11%
8,CCn1c(C(C)C)n[nH]c1=S,0.69%
9,CC(C)(C)NC(=O)C(=O)NCc1ccncc1,0%
10,CN1C(=O)c2cccc3c(N)ccc(c23)C1=O,133% (active)
11,CC(C)c1nc(SCC(=O)Nc2cccc(C(=O)O)c2)c2c3c(sc2n1)CCCC3,6.28%
12,CCOc1ccc(C2=CC(c3ccccc3)n3ncnc3N2)cc1 (stereo unspecified),0.49%
13,CCC(C)(C)C1CCC(=NNC(=O)c2ccc(Br)o2)CC1 (stereo unspecified),0.08%
14,COc1cccc2cc(C(N)=O)/c(=N\NC(=O)c3ccccc3)oc12,1.9%
15,CN(C(=O)COC(=O)c1ccc(Br)o1)c1c(N)n(Cc2ccccc2)c(=O)[nH]c1=O,-0.45%
16,Cc1nc2c(ncn2-c2ccccc2)c(=O)n1NC(=O)CN1CCCC1,0.46%
17,Cc1ccc(C(=O)Nc2sc(Cc3ccc4c(c3)OCO4)c(C)c2C(N)=O)cc1,-0.01%
18,Cc1ccc(C(=O)NCC(=O)OCc2nnc(-c3ccccc3)o2)cc1,1.89%
19,COc1ccc(F)cc1S(=O)(=O)N1CCCCC1,0.03%
